Test results: PubChem BioAssay (NCI)
About 83,000 compounds went through this panel and 20% of them were active in at least one assay; those are over-represented in the sample as a whole.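 Compound tested at a single concentration for 48 hours in 96-well plates; a percent growth value below 10 was scored as active.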 A number with no mark means an inactive call. Calls of active or inactive are those of the source.

What was measured:
Test in all cases: NCI-60 one-dose screen, 48 h (100 = growth as untreated, 0 = no growth, -100 = all killed)
NCI-H23 lung = conditions: 10 µM unless noted
NCI-H322M lung = conditions: 10 µM unless noted
HOP-62 NSCLC = conditions: 10 µM unless noted
NCI-H460 lung = conditions: 10 µM unless noted
NCI-H522 lung = conditions: 10 µM
A549/ATCC NSCLC = conditions: 10 µM unless noted
786-0 renal = conditions: 10 µM unless noted
COLO 205 colon = conditions: 10 µM unless noted
DU-145 prostate = conditions: 10 µM unless noted
K-562 leukemia = conditions: 10 µM unless noted
MALME-3M melanoma = conditions: 10 µM unless noted
MDA-MB-231 breast = conditions: 10 µM unless noted
RXF 393 renal = conditions: 10 µM unless noted
SF-268 CNS = conditions: 10 µM unless noted
SF-539 CNS = conditions: 10 µM unless noted
UACC-257 melanoma = conditions: 10 µM unless noted
M14 melanoma = conditions: 10 µM unless noted
SF-295 CNS = conditions: 10 µM unless noted

Structure (SMILES)	growth (NCI-H23 lung)	growth (NCI-H322M lung)	growth (HOP-62 NSCLC)	growth (NCI-H460 lung)	growth (NCI-H522 lung)	growth (A549/ATCC NSCLC)	growth (786-0 renal)	growth (COLO 205 colon)	growth (DU-145 prostate)	growth (K-562 leukemia)	growth (MALME-3M melanoma)	growth (MDA-MB-231 breast)	growth (RXF 393 renal)	growth (SF-268 CNS)	growth (SF-539 CNS)	growth (UACC-257 melanoma)	growth (M14 melanoma)	growth (SF-295 CNS)
COc1ccc(C2OCC(C)(C)CO2)cc1OC	98.3%	151%	117%	108%	117%	100%	110%	113%	107%	101%	107%	103%	88%	101%	104%	87.5%	113%	
Clc1ccccc1Nc1ccc2nnc(-c3ccncc3)n2n1	101%	102%	112%	109%	-55.8% (active)	89.9%	75.7%		114%	47.6%	112%	108%	96.2%	101%	92.7%	114%	112%	93.9%
O=S(=O)(/N=C1C=C/C(=N\S(=O)(=O)c2ccccc2)c2ccccc2\1)c1ccccc1	83.1%	107%	90.2%	112%	85.9%	101%	115%		117%	91.8%	107%	98.3%	107%	104%	123%	95.1%	112%	116%
COc1cc(C2CC(=O)Nc3c2ccc2ccccc32)cc(Br)c1OC (stereo not drawn)	28.5%	33.1%	24.9%	3.08% (active)	-42.7% (active)	18.6%	30.6%	-57.5% (active)	-4.56% (active)	6.59% (active)	27.6%	28.5%	-1.55% (active)	42.5%	0.195% (active)	59.7%	-15.3% (active)	-33.7% (active)
CN1CCN(C(=O)OCCOCCOC(=O)N2CCN(C)CC2)CC1	97.6%	105%	106%	107%		104%	94.5%	102%	111%	106%	133%	94.9%	87.8%	102%	97.9%	94.2%	103%	85.9%
CNc1ccc(Br)cc1-c1n[nH]c(=O)[nH]c1=O	90.8%	115%	105%	101%		112%	95%	131%	122%	103%	110%	94.2%		111%	103%		100%	79.6%
CCOC(=O)c1sc(NC(=O)CN2CCC(Cc3ccccc3)CC2)nc1C	96.2%	90.4%	102%	101%	92.9%	104%	96.9%		102%	93.9%	82.4%	119%	111%	106%	106%	127%	101%	42.3%
c1ccc(-c2nc(N3CCOCC3)c3c4c(sc3n2)CCCCCC4)nc1	62.1%	73%	70.3%	33.6%		28.9%	87.1%		76.1%	32%	58.4%	63.4%		74.1%	77%		59.2%	6.04% (active)
O=c1nc(NO)[nH]c(=O)n1Cc1ccc(F)cc1	106%	98.8%	107%	102%		104%	101%	118%	114%	98.1%	103%	122%		104%	102%		107%	
O=C(Nc1nc2ccccc2[nH]1)C(=O)Nc1nc2ccccc2[nH]1	89.6%	91.8%	98.6%	98.5%	101%	97.5%	108%	103%	114%	94.1%	91.4%	91%	102%	102%	95.8%	101%	98.8%	
Cc1ccc(S(=O)(=O)N2C/C(=C\c3cc(F)cc(F)c3)C(=O)/C(=C/c3cc(F)cc(F)c3)C2)cc1	-21.6% (active)	27%	-60% (active)	5.73% (active)		27.6%	-85.6% (active)	1.42% (active)	-61.3% (active)	2.14% (active)	-62.9% (active)	-29.7% (active)		-40.6% (active)	-39.6% (active)		-50.1% (active)	
CN(C)C(=S)SCN1C(=O)c2ccc([N+](=O)[O-])cc2S1(=O)=O	99.7%	99%	105%	103%	103%	97.7%	103%	75.9%	94.3%	77.8%	92.8%	106%	113%	99.9%	102%	102%	103%	101%
O=S(=O)(Nc1ncccn1)c1ccc(Nc2ccc3nnc(-c4ccncc4)n3n2)cc1	99.6%	112%	104%	96.4%	113%	104%	103%	107%	108%	102%	97.6%	92.2%	118%	98.3%	95.2%	103%	97.7%	100%
CC1(C)CC(=O)C2=C(C1)Nc1cc3c(cc1C2c1ccc(F)cc1)OCO3 (stereo not drawn)	96%	94.8%	95.6%	103%	80.9%	94.5%	109%	117%	117%	87.8%	81.2%	108%	82.3%	92.5%	102%	110%	115%	64.3%
Nc1ccccc1-c1n[nH]c(=O)[nH]c1=O	96.6%	114%	112%	107%		105%	109%		121%	107%	106%	113%		114%	101%		99%	79%
Brc1ccccc1Nc1ccc2nnc(-c3ccncc3)n2n1	92.3%	95.6%	95.1%	104%	-71.2% (active)	101%	101%	103%	113%	46.9%	99.7%	108%	101%	99.4%	104%	106%	101%	
NC(=O)c1nc2c([nH]c1=O)CCCC2	104%	120%	94.7%	115%	91.6%	103%	106%		108%	92.2%	101%	118%	97.6%	101%	96.6%	109%	122%	103%
Cc1oc2c(c1C(=O)N1CC[C@@H](N)C1)C(=O)c1c(c(O)c3ccccc3c1O)C2=O	45.3%	33.5%	31.9%	2.29% (active)	21%	12.4%	41%		24%	3.82% (active)	53.2%	35.2%	48.9%	16%	46.9%	74.8%	38.8%	29.9%
O=C(NCc1ccco1)C1CCN(S(=O)(=O)c2ccc(Cl)cc2)CC1	77.9%	108%	92.6%	63.1%	68.7%	74.9%	82.9%	101%	-18.5% (active)	13.9%	54.6%	68.9%	85.1%	37.1%	80.9%	86.5%	72.4%	
